Assay [1] in a line: NCI Yeast Anticancer Drug Screen. Data for the rad50 strain (AID 155).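 Further: 0% = growth of vehicle-only cultures of the same strain.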 The note with it: S. cerevisiae rad50 strain growth inhibition, stronger effect = higher value. Summed up: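 Relative growth inhibition (compound vs vehicle) was measured in yeast with a defined repair-gene alteration.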
The nature of assay [2]: NCI Yeast Anticancer Drug Screen. Data for the mec2-1 strain (AID 157). The note with it: S. cerevisiae mec2-1 strain, stronger effect = higher value. Summed up:
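Growth inhibition is read against vehicle-treated controls after compound exposure of the mec2-1 yeast strain, which is defective in DNA damage repair or cell cycle control.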

The nature of assay [3]: NCI Yeast Anticancer Drug Screen. Data for the sgs1 mgt1 strain (AID 161).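 Further: 0% = growth of cultures given vehicle only.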 Particulars: S. cerevisiae sgs1 mgt1 strain, stronger effect = higher value. Summed up: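 Percent growth inhibition was derived by comparing compound-exposed mutant yeast with vehicle-exposed cultures. The strain carries alterations in DNA damage repair.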
A short description of assay [4]: NCI Yeast Anticancer Drug Screen. Data for the cln2 rad14 strain (AID 165).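 Further: 0% = growth equal to vehicle treated cultures.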 The note with it: S. cerevisiae cln2 rad14 strain, stronger effect = higher value. Summed up:
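Growth inhibition, relative to vehicle-treated controls, is the read-out. The test organism is a yeast strain with defined genetic alterations, cln2 rad14.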

A short description of assay [5]: NCI Yeast Anticancer Drug Screen. Data for the bub3 strain (AID 167). Particulars: S. cerevisiae bub3 mutant strain, stronger effect = higher value. Summed up: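 Screening used yeast with an engineered genetic alteration affecting cell cycle control. Compound-exposed cultures were compared with vehicle cultures, and reduced growth was taken as inhibition.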
The nature of assay [6]: NCI Yeast Anticancer Drug Screen. Data for the mlh1 rad18 strain (AID 175). The note with it: S. cerevisiae mlh1 rad18 strain growth inhibition, stronger effect = higher value. In a few lines: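 Cells of a genetically altered yeast strain, deficient in DNA damage repair, were treated with compound. Their growth was then compared with that of vehicle-treated cultures to give inhibition.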

Where [7] appears, read: at 5.0 µM (retest, dose inferred, filed as 0.5).
Setting [8] is: at 50.0 µM (retest, dose inferred, filed as 5.0).

Where “and” joins values, the source holds several entries; their conditions need not be identical. Equal values may be shown once. The panel holds about 79,000 compounds, 15% with a hit somewhere; the sample as a whole holds those more often. Where a structure was tested more than once in an assay, its records may differ in their call. Calls of active or inactive are those of the source. No stated cut-off is given here; in the data, active means growth inhibition above about 70%; inactive means the rest.

Consider `CCC(C)(c1ccc(O)cc1)c1ccc(O)cc1`, for which the growth inhibition in assay [1] (setting [7]) is 13% (inactive); in assay [1] (setting [8]), 98% (active); in assay [1] (at 50.0 µM) it was 98.9% (active); in assay [2] (setting [7]), -5% (inactive); in assay [2] (setting [8]) it was 99% (active); in assay [2] (at 50.0 µM) it was 99.5% (active). Also, the growth inhibition in assay [3] (setting [7]) was 3% (inactive); in assay [3] (setting [8]) it was 98% (active); in assay [3] (at 50.0 µM), 98.8% (active); in assay [4] (setting [7]), 21% (inactive); in assay [4] (setting [8]), 98% (active); in assay [4] (at 50.0 µM), 99% (active). Moreover, the growth inhibition is 43% (inactive) in assay [5] (setting [7]); 99% (active) in assay [5] (setting [8]); 96.4% (active) in assay [5] (at 50.0 µM); 14% (inactive) in assay [6] (setting [7]); 99% (active) in assay [6] (setting [8]); 98.7% (active) in assay [6] (at 50.0 µM).

On to `CC(C)CCCC(C)CCC1C(=O)NC(=O)NC1=O` (configuration not stated), for which the growth inhibition in assay [1] (setting [7]) was 6% (inactive); in assay [1] (setting [8]), 23% (inactive); in assay [1] (at 50.0 µM) it was -6.75% (inactive) and 8.2% (inactive); in assay [2] (setting [7]), -17% (inactive); in assay [2] (setting [8]), 4% (inactive); in assay [2] (at 50.0 µM), -0.5% (inactive) and -2.3% (inactive). The growth inhibition in assay [3] (setting [7]) was -6% (inactive); in assay [3] (setting [8]), 21% (inactive); in assay [3] (at 50.0 µM), -8.05% (inactive) and 38.9% (inactive); in assay [4] (setting [7]), -1% (inactive); in assay [4] (setting [8]) it was 3% (inactive); in assay [4] (at 50.0 µM), -31.1% (inactive) and -44.4% (inactive). Besides, the growth inhibition is -3% (inactive) in assay [5] (setting [7]); -3% (inactive) in assay [5] (setting [8]); -5.55% (inactive) and -18.1% (inactive) in assay [5] (at 50.0 µM); 13% (inactive) in assay [6] (setting [7]); 48% (inactive) in assay [6] (setting [8]); 2.7% (inactive) and -0.7% (inactive) in assay [6] (at 50.0 µM).

As for `Cc1ccccc1C(=O)CN`, the growth inhibition is -3% (inactive) in assay [1] (setting [7]); -2% (inactive) in assay [1] (setting [8]); 16.4% (inactive) in assay [1] (at 50.0 µM); 0% (inactive) in assay [2] (setting [7]); -3% (inactive) in assay [2] (setting [8]); -6% (inactive) in assay [2] (at 50.0 µM). Besides, the growth inhibition in assay [3] (setting [7]) is -1% (inactive); in assay [3] (setting [8]) it was 0% (inactive); in assay [3] (at 50.0 µM), -4.2% (inactive); in assay [4] (setting [7]), -5% (inactive); in assay [4] (setting [8]), -3% (inactive); in assay [4] (at 50.0 µM) it was 81.3% (active). Also, the growth inhibition was -2% (inactive) in assay [5] (setting [7]); -9% (inactive) in assay [5] (setting [8]); -13.1% (inactive) in assay [5] (at 50.0 µM); -1% (inactive) in assay [6] (setting [7]); -3% (inactive) in assay [6] (setting [8]); 12.9% (inactive) in assay [6] (at 50.0 µM).

As to `CC(=O)NC1C(S[As](C)C)OC(COC(C)=O)C(OC(C)=O)C1OC(C)=O` (configuration not stated), the growth inhibition in assay [1] (setting [7]) was 59% (inactive); in assay [1] (setting [8]), 98% (active); in assay [1] (at 50.0 µM) it was 91% (active); in assay [2] (setting [7]) it was 18% (inactive); in assay [2] (setting [8]), 95% (active); in assay [2] (at 50.0 µM), 92.4% (active). The growth inhibition in assay [3] (setting [7]) was 21% (inactive); in assay [3] (setting [8]) it was 54% (inactive); in assay [3] (at 50.0 µM), 88.5% (active); in assay [4] (setting [7]), 12% (inactive); in assay [4] (setting [8]), 73% (active); in assay [4] (at 50.0 µM) it was 88.7% (active). Also, the growth inhibition in assay [5] (setting [7]) was 55% (inactive); in assay [5] (setting [8]) it was 98% (active); in assay [5] (at 50.0 µM), 86.1% (active); in assay [6] (setting [7]) it was 44% (inactive); in assay [6] (setting [8]) it was 98% (active); in assay [6] (at 50.0 µM) it was 89.5% (active).

For `N=C(N)SCc1ccc(Cl)c2ccccc12` (tested in a mixture with another compound), the growth inhibition in assay [1] (setting [7]) is 12% (inactive) and 8% (inactive); in assay [1] (setting [8]), 94% (active) and 60% (inactive); in assay [1] (at 50.0 µM) it was 98.8% (active) and 90% (active); in assay [2] (setting [7]), 1% (inactive) and -15% (inactive); in assay [2] (setting [8]), 58% (inactive) and 35% (inactive); in assay [2] (at 50.0 µM), 98.6% (active) and 89.5% (active). The growth inhibition in assay [3] (setting [7]) was -6% (inactive) and -9% (inactive); in assay [3] (setting [8]), 93% (active) and 51% (inactive); in assay [3] (at 50.0 µM), 98.5% (active) and 92.5% (active); in assay [4] (setting [7]), -40% (inactive) and -1% (inactive); in assay [4] (setting [8]), 94% (active) and 38% (inactive); in assay [4] (at 50.0 µM), 94.8% (active) and 57% (inactive). Besides, the growth inhibition in assay [5] (setting [7]) is -21% (inactive) and -5% (inactive); in assay [5] (setting [8]), 72% (active) and 66% (inactive); in assay [5] (at 50.0 µM), 98.2% (active) and 92.8% (active); in assay [6] (setting [7]), 2% (inactive) and -3% (inactive); in assay [6] (setting [8]) it was 91% (active) and 88% (active); in assay [6] (at 50.0 µM), 98.7% (active) and 96% (active).

Consider `CCOP(=O)(Oc1ccc([N+](=O)[O-])cc1)c1ccccc1C(C)C` (configuration not stated), for which the growth inhibition was 11% (inactive) in assay [1] (setting [7]); 49% (inactive) in assay [1] (setting [8]); 90.8% (active) in assay [1] (at 50.0 µM); 25% (inactive) in assay [2] (setting [7]); 70% (active) in assay [2] (setting [8]); 90.8% (active) in assay [2] (at 50.0 µM). Further, the growth inhibition in assay [3] (setting [7]) is -11% (inactive); in assay [3] (setting [8]) it was 92% (active); in assay [3] (at 50.0 µM), 95.6% (active); in assay [4] (setting [7]), 40% (inactive); in assay [4] (setting [8]) it was 34% (inactive); in assay [4] (at 50.0 µM), 95.6% (active). In addition, the growth inhibition in assay [5] (setting [7]) is 12% (inactive); in assay [5] (setting [8]) it was 49% (inactive); in assay [5] (at 50.0 µM), 96.8% (active); in assay [6] (setting [7]) it was -11% (inactive); in assay [6] (setting [8]), 77% (active); in assay [6] (at 50.0 µM) it was 96.7% (active).

For the compound `CN1CCN(c2ccc([N+](=O)[O-])c3no[n+]([O-])c23)CC1`, the growth inhibition was 96% (active) and 97% (active) in assay [1] (setting [7]); 99% (active) in assay [1] (setting [8]); 99.2% (active) and 89.8% (active) in assay [1] (at 50.0 µM); 52% (inactive) and 81% (active) in assay [2] (setting [7]); 99% (active) in assay [2] (setting [8]); 97.5% (active) and 93% (active) in assay [2] (at 50.0 µM). For the same compound, the growth inhibition in assay [3] (setting [7]) was 82% (active) and 93% (active); in assay [3] (setting [8]), 99% (active); in assay [3] (at 50.0 µM) it was 98.8% (active) and 91.3% (active); in assay [4] (setting [7]) it was 72% (active) and 46% (inactive); in assay [4] (setting [8]) it was 97% (active) and 98% (active); in assay [4] (at 50.0 µM), 92.7% (active) and 84.6% (active). Further, the growth inhibition in assay [5] (setting [7]) is 45% (inactive) and 65% (inactive); in assay [5] (setting [8]), 99% (active) and 97% (active); in assay [5] (at 50.0 µM) it was 98.2% (active) and 91.5% (active); in assay [6] (setting [7]) it was 94% (active) and 97% (active); in assay [6] (setting [8]), 99% (active); in assay [6] (at 50.0 µM), 94.2% (active) and 90.2% (active).

`[O]=[Sb]([OH])([OH])[c]1ccccc1`: the growth inhibition was 95% (active) in assay [1] (setting [7]); 98% (active) in assay [1] (setting [8]); 99.5% (active) and -13.8% (inactive) in assay [1] (at 50.0 µM); 91% (active) in assay [2] (setting [7]); 99% (active) in assay [2] (setting [8]); 99.5% (active) and -26.9% (inactive) in assay [2] (at 50.0 µM). The growth inhibition in assay [3] (setting [7]) was 94% (active); in assay [3] (setting [8]), 99% (active); in assay [3] (at 50.0 µM) it was 99.2% (active) and 28.1% (inactive); in assay [4] (setting [7]) it was 94% (active); in assay [4] (setting [8]), 98% (active); in assay [4] (at 50.0 µM) it was 99.4% (active) and 23% (inactive). Moreover, the growth inhibition in assay [5] (setting [7]) is 93% (active); in assay [5] (setting [8]), 98% (active); in assay [5] (at 50.0 µM), 99.3% (active) and 17.1% (inactive); in assay [6] (setting [7]), 94% (active); in assay [6] (setting [8]), 98% (active); in assay [6] (at 50.0 µM), 99.2% (active) and 6.5% (inactive).

With `c1ccc([Te][Te]c2ccccc2)cc1`, the growth inhibition in assay [1] (setting [7]) was 62% (inactive); in assay [1] (setting [8]), 90% (active); in assay [1] (at 50.0 µM) it was 17.6% (inactive); in assay [2] (setting [7]), 22% (inactive); in assay [2] (setting [8]) it was 68% (inactive); in assay [2] (at 50.0 µM) it was 36.2% (inactive). Also, the growth inhibition is 40% (inactive) in assay [3] (setting [7]); 79% (active) in assay [3] (setting [8]); 75% (active) in assay [3] (at 50.0 µM); 49% (inactive) in assay [4] (setting [7]); 63% (inactive) in assay [4] (setting [8]); 71.2% (active) in assay [4] (at 50.0 µM). Also, the growth inhibition in assay [5] (setting [7]) was 52% (inactive); in assay [5] (setting [8]) it was 68% (inactive); in assay [5] (at 50.0 µM) it was 41.5% (inactive); in assay [6] (setting [7]), 56% (inactive); in assay [6] (setting [8]) it was 88% (active); in assay [6] (at 50.0 µM), 86% (active).

For the origin of these results see PubChem BioAssay (NCI).
